In PubChem BioAssay AID602350 (Broad Institute, 2012):
Results with a measured potency or affinity are listed apart.

target: Protein disulfide-isomerase (Homo sapiens) (UniProt P07237); experiment: PDI inhibitors, insulin aggregation turbidity, dose response, biochemical, absorbance, cherry-picked samples (AID 602350); details: recombinant PDI insulin aggregation, absorbance 650 nm, 90 min; series mostly up to 19.5 µM; activity change, negative = inhibition: at the top concentration;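 further: 0% = neutral controls and -100% = rutin hydrate positive control wells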
Sequence (P07237 whole entry, looked up): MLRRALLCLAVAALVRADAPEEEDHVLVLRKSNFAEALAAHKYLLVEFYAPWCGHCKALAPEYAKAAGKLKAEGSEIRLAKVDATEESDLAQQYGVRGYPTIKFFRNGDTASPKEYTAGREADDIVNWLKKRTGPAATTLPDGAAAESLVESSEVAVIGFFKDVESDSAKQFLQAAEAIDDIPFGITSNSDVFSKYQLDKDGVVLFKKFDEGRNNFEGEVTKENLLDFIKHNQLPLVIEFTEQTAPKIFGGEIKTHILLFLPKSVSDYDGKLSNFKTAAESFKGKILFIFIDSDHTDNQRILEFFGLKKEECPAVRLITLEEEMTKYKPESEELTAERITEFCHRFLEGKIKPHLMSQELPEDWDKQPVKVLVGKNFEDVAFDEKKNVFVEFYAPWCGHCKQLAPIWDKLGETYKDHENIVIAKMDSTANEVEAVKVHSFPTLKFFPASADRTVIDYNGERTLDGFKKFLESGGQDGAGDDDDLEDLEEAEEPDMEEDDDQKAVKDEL

Activity change, negative = inhibition, inactive:
CCOc1ncccc1C(=O)OCC(=O)Nc1ccc(C(C)C)cc1 1.68%, O=c1cc(CN2CCN(S(=O)(=O)/C=C/c3ccccc3)CC2)c2ccc(O)cc2o1 -3.96%, COc1cccc(/C=N/NC(=O)CNC(=O)C(c2ccccc2)c2ccccc2)c1O 4.69%, CCOC(=O)c1c(CN(CC)CC)n(C)c2cc(Br)c(O)cc12 -5.83%, O=C(N/N=C/c1cccc([N+](=O)[O-])c1)c1cnccn1 21.7%, NC(=O)c1ccc(NC(=O)COC(=O)c2ccc(Br)c(S(=O)(=O)N3CCOCC3)c2)cc1 0.252%, CCOC(=O)C(C)c1n[nH]c(=O)c2ccccc12 (centres undefined) -1.51%, C[C@@H]1CN([C@@H](C)CO)C(=O)c2cccc(NS(C)(=O)=O)c2O[C@@H]1CN(C)Cc1ccc(Oc2ccccc2)cc1 -12.7%, O=c1[nH]c(C2CCN(S(=O)(=O)c3ccc(C(F)(F)F)cc3)CC2)nc2c1nnn2Cc1ccc(F)cc1 14.8%, COc1ccc(S(=O)(=O)NCC(c2ccc(F)cc2)N2CCOCC2)cc1Br (centres undefined) -1.36%, Cc1ccc2nsnc2c1NC(=O)c1cccnc1Cl 1.26%, COc1ccc(C[C@@H]2OC3(C=CC(=O)C=C3)O[C@H]2Cc2ccc(OC)cc2)cc1 -2.56% [at 2.1 µM], CC(C)c1ccc(Nc2nc(CC(=O)O)cs2)cc1 2.08%, COc1ccc(N(CC(=O)NCCSC2CCCCC2)S(=O)(=O)c2ccccc2)c(OC)c1 -16.7%, O=S(=O)(Nc1ccc(C(O)(C(F)(F)F)C(F)(F)F)cc1)c1ccc(Cl)c2nonc12 -7.86%, Cc1cc(C)c2c(=O)n3c(nc2c1)C(Cc1ccc(O)cc1)NC(=O)c1cccnc1-3 (centres undefined) -21.6%, CN(C)CCCN(C(=O)c1ccc(S(=O)(=O)N2CCCc3ccccc32)cc1)c1nc2ccc(F)cc2s1 -10.6%, CC1(C(=O)N2CCCCC2)CCN1C(=O)Cc1ccc(-c2ccccc2)cc1 (centres undefined) 19.7%, O=C(NCCN1CCOCC1)c1cccnc1SCc1ccccc1Cl 3.56%, COCCN(CC(=O)Nc1ccccc1C(F)(F)F)C(=O)/C=C/c1cc(Cl)c2c(c1)OCCO2 11.7%, COc1ccccc1NS(=O)(=O)c1cccc(C(=O)NCC2(N(C)C)CCCCC2)c1 5.43%, CCOc1ccc(/C=N/OC(C)C(=O)NCc2ccc3c(c2)OCO3)cc1 (centres undefined) -4.34%, Cc1ccc(C)c(N2CCN(S(=O)(=O)c3ccc4c(c3)OCCO4)CC2)c1 -6.5%, CC(=O)c1ccc(N2CCN(C(=O)c3ccc4[nH]c(C)c(C)c4c3)CC2)cc1 1.67%, CCOC(=O)c1cc(S(=O)(=O)N2CCN(C(=O)OCC)CC2)cn1C 11.8%, Cc1ccc(-c2cc(C(=O)NNC(=O)c3csc(N4CCOCC4)n3)c3ccccc3n2)cc1 1.95%, CN1C(=O)NC(c2ccccc2)C2=C1CN(c1cccc(C(F)(F)F)c1)C2=O (centres undefined) 12.6%, CCCNC(=O)c1cccc(COc2ccccc2OC)c1 -48.7%, CC(C)c1ccc(/C=N/NC(=O)c2ccc(-n3cnnn3)cc2)cc1 12.5%, CCN(CC(=O)Nc1ccc2c(c1)OCCO2)C(=O)CC1CCCC1 0.091%, Cc1ccc(O)c(NC(=O)CSc2n[nH]c(-c3ccccc3)n2)c1 -3.42% [at 6.8 µM], CCOC(=O)c1c(CN2CCN(C)CC2)n(-c2ccccc2)c2cc(Br)c(O)cc12 -11.8%, COc1ccc(C2c3ccc(O)cc3Oc3ncn(CCCO)c(=N)c32)cc1 (centres undefined) -24.8%, Cc1cc(C(=O)Cn2nnc3ccccc3c2=O)c(C)n1-c1ccccc1F 1.9%, Cn1cc(Cl)c(C(=O)OCC(=O)Nc2ccccc2)n1 -5.44%, C[C@@H](C(=O)NCc1ccccc1)N1C(=O)C2CC=CCC2C1=O (some centres undefined) -0.93%, CC(=O)Oc1ccc(C2OC(=O)c3ccccc3N2C(C)=O)cc1 (centres undefined) 29% [at 6.8 µM], COc1cc2c(cc1OC)C1C(C(=O)Nc3ccccc3N3CCN(C)CC3)c3ccccc3C(=O)N1CC2 (centres undefined) -4.54%, Cc1ccc(S(=O)(=O)N(C)c2ccc(OC(=O)COc3ccccc3)cc2)cc1 -1.41%
